# Hit rate of the full screen: of about 220,000 compounds, about 2,000 (0.91%) were called active. Another 2% or so got no clear call; they are omitted. Only a sample is shown. Measured potencies and affinities stand elsewhere. A number with no mark means an inactive call. Rule as the data show it: inconclusive = inhibition above about 80% without an active follow-up result; inactive = below that; test concentration not stated here.
# Assay: M. tuberculosis H37Rv growth inhibitors, H37Rv strain (AID 1626);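 also: bacteria incubated seven days before Alamar blue readout; 0% = bacteria only wells and 100% = bacteria with antibiotic wells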
# Settings: stronger effect = higher value, concentration not given here
row,Structure (SMILES),inhibition [%]
1,CN(CCc1ccccn1)C(=S)Nc1ccc(Cl)c(Cl)c1,3.62
2,COc1ccc(NS(=O)(=O)c2cnc[nH]2)cc1,5.45
3,Cc1[nH]n(-c2ccccc2)c(=O)c1C(=O)c1ccccc1,-0.23
4,Cc1[nH]n(-c2ccccc2)c(=O)c1C(=O)c1ccc(Cl)cc1,-3.87
5,CCn1c(=O)c(=O)[nH]c2cc(C(=O)N3CCN(c4ccccc4F)CC3)ccc21,7.44
6,Nc1ccc(C(=O)OCC(=O)N2c3ccccc3Sc3ccccc32)cc1[N+](=O)[O-],-1.19
7,Cc1cccc(C)c1N=Cc1c(O)n(-c2nccs2)c(=O)c2ccccc12,2.79
8,Cc1ccc(N=Cc2c(O)n(-c3nccs3)c(=O)c3ccccc23)cc1,-4.95
9,Clc1ccc(Cl)c(-c2ccc(/C=N/c3ncn[nH]3)o2)c1,6.69
10,Cc1cc(C(=O)N/N=C/c2ccc(-c3ccc(C)c(Cl)c3)o2)n[nH]1,56.6
11,CSc1ccc(CN(C)Cc2nc3cc(C(F)(F)F)ccc3c(=O)[nH]2)cc1,91.3
12,COc1cccc(CN(C)Cc2nc3cc(C(F)(F)F)ccc3c(=O)[nH]2)c1,4.79
13,CC(C)C(=O)NNC(=O)c1c(O)c2ccccc2[nH]c1=O,-10.7
14,Cc1cc(C)n(-c2ncc3c(n2)N(CCO)CCOC3=O)n1,10.4
15,O=C(/C=C/c1ccccc1Cl)c1cccnc1,-7.55
16,O=C(/C=C/c1cccnc1)c1ccc(O)cc1,-0.25
17,O=C(/C=C/c1ccccc1)c1ccccc1,10.5
18,O=C(/C=C/c1cccc(O)c1)c1cccnc1,53.2
19,O=C(/C=C/c1ccc([N+](=O)[O-])cc1)c1cccnc1,11.1
20,CCN(CC)c1ccc(/C=C/C(=O)c2cccnc2)cc1,16.5
21,N#Cc1ccc(/C=C/C(=O)O)cc1,-0.8
22,CN(C)c1ccc(/C=C/C(=O)c2cccnc2)cc1,3.22
23,CC(C)(C)CC(C)(C)NC(=S)NC1CCN(Cc2ccccc2)CC1,-15.9
24,Cc1ccc(NC(=S)Nc2cccc(-c3n[nH]c(=S)o3)c2)cc1,10.2

row,Structure (SMILES),inhibition [%]
1,O=C(COC(=O)/C=C/c1ccc(Cl)cc1)NCCC1=CCCCC1,-4.53
2,Cc1cccc(C(=O)NCC2CCCO2)c1 (stereo unspecified),-2.3
3,Cc1ccc(CNC(=O)C(=O)NCC2OCCN2S(=O)(=O)c2cccs2)cc1 (stereo unspecified),-2.36
4,CCOC(=O)c1c[nH]n(-c2ccc(C)cc2)c1=O,-7.4
5,Cc1onc(-c2ccccc2Cl)c1C(=O)Nc1ncn[nH]1,6.99
6,CCOC(=O)C1CCCN(Cc2cc(Br)c(OC)cc2OC)C1 (stereo unspecified),1.19
7,Cc1cc(C(=O)N(CCC#N)Cc2cccs2)no1,-6.57
8,CCOc1ccc(C(C)NC(=O)C2CCC2)cc1 (stereo unspecified),1.59
9,COCc1nnc(SCC(=O)NCc2ccccc2)n1-c1ccccc1,-6.68
10,COc1ccccc1NC(=O)C1=C(C)NC2=C(C(=O)CCC2)C1c1ccc2c(c1)OCO2 (stereo unspecified),-0.94
11,O=C(/C=C/c1ccc(Cl)c([N+](=O)[O-])c1)NCc1cccnc1,2.22
12,O=C(/C=C/c1ccc(Cl)c([N+](=O)[O-])c1)Nc1cccnc1,-11.5
13,Cc1nc(C(=O)Nc2ccc(F)cc2)nn1-c1ccc([N+](=O)[O-])cc1,-5.91
14,CCC1(C)Cc2ccccc2C(Nc2c(C)n(C)n(-c3ccccc3)c2=O)=N1 (stereo unspecified),-6.85
15,Cc1nc(-c2cccc(NC(=O)C3CCCCC3)c2)cs1,-1.02
16,COc1ccccc1Nc1nc(-c2ccc3c(c2)NC(=O)CO3)cs1,-3.16
17,COc1cccc(-c2nc(-c3ccc4c(c3)NC(=O)CO4)cs2)c1,22.4
18,CCC(C(=O)Nc1cc(Cl)c(OC)cc1OC)c1ccccc1 (stereo unspecified),-3.66
19,CC(=O)OC(C(=O)Nc1ccccc1)C(C)S(=O)(=O)c1ccccc1 (stereo unspecified),-4.23
20,O=C(Nc1ccccc1Cl)O/N=C/c1ccncc1,-1.05
21,CC(C)C(=O)Nc1ccc(C(=O)NNC(=O)NC2CCCCC2)cc1,-3.11
22,COc1cccc(NC2c3ccccc3C(=O)N2Cc2ccccc2Cl)c1 (stereo unspecified),8.87
23,O=C(COC(=O)c1ccc2ccccc2n1)c1ccc(F)cc1,-7.45
24,O=C(OCc1ccc([N+](=O)[O-])cc1)c1ccc2ccccc2n1,40.4

row,Structure (SMILES),inhibition [%]
1,O=C(CSc1nc2ccccc2s1)N1c2ccccc2Sc2ccccc21,1.29
2,O=C(O)CSc1nc2ccccc2[nH]1,-9.58
3,COc1ccc(NC(=O)COC(=O)c2cc(SC)ccc2Cl)c(OC)c1,10.1
4,COc1ccc(C(C)(C)C)cc1NC(=O)COC(=O)c1ncc(Cl)c(Cl)c1Cl,-2.28
5,O=C1c2cccc3cccc(c23)C(=O)N1CC1CCCO1 (stereo unspecified),0.46
6,O=C1c2cccc3c([N+](=O)[O-])ccc(c23)C(=O)N1c1nccs1,-1.82
7,Cc1ccc(N2C(=O)c3cccc4c([N+](=O)[O-])ccc(c34)C2=O)c2cccnc12,-2.68
8,O=C1c2cccc3cccc(c23)C(=O)N1c1ccccn1,2
9,O=C1c2ccccc2C(=O)N1CC1CCCO1 (stereo unspecified),-1.11
10,O=C1c2ccc3c4c(ccc(c24)C(=O)N1Cc1cccnc1)C(=O)N(Cc1cccnc1)C3=O,7.76
11,O=C1c2ccc(Oc3cccc([N+](=O)[O-])c3)cc2C(=O)N1c1ccccn1,-2.15
12,O=C1c2cccc3cccc(c23)C(=O)N1Cc1cccnc1,-2.19
13,CCOC(=O)c1[nH]c2cc(OC)c(OC)cc2c1NC(=O)CN1CCN(C)CC1,-4.7
14,COC(=O)CS(=O)(=O)c1ccc(C)cc1,-7.54
15,CCCOC(=O)c1c(NC(=O)CCCn2nc([N+](=O)[O-])cc2C)sc(C(=O)OC)c1C,-6.65
16,CCOP(=O)(OCC)C(Nc1cc(Cl)cc(Cl)c1)c1cccc(O)c1 (stereo unspecified),1.6
17,CCO[C@@H]1OC(C(=O)Nc2ccccc2)=C[C@H](c2ccc(C(F)(F)F)cc2)[C@H]1CCCO,3.16
18,Cc1occc1-c1nnc(SCC(=O)c2c(N)n(Cc3ccccc3)c(=O)n(C)c2=O)n1C,4.82
19,CCCC(=O)Nc1ccc(C(=O)NN=C(C2CC2)C2CC2)cc1,-2.7
20,CCCCSc1nnc(CSc2nc3nc(C)cc(C)n3n2)o1,8.33
21,CCCSc1nnc(CSc2nc3nc(C)cc(C)n3n2)o1,-11.4
22,Cc1cc2nc(N)sc2cc1[N+](=O)[O-],-4.98
23,Oc1ccc(/C=C/c2nc(-c3ccccc3O)n(-c3ccccc3)n2)cc1,21.6
24,COc1ccc(/C=C/c2nc(-c3ccccc3O)n(-c3ccccc3)n2)cc1,-4.12

row,Structure (SMILES),inhibition [%]
1,O=C(Nc1ccc(Nc2ccncc2)cc1)c1ccc([N+](=O)[O-])cc1,-0.61
2,O=C(Nc1ccc(Nc2ccncc2)cc1)c1ccc(Nc2ccnc3ccc([N+](=O)[O-])cc23)cc1,-3.41
3,COc1ccc(-c2nc(-c3ccccn3)nc(N3CCN(C)CC3)c2C#N)cc1,1.76
4,N#Cc1c(-c2ccccc2)nc(-c2ccccc2)nc1N1CCOCC1,-9.91
5,COc1ccc(-c2nc(-c3cccc(C)c3)nc(N3CCN(C)CC3)c2C#N)cc1,6.59
6,COc1cccc(-c2nc(N3CCN(C)CC3)c3ccccc3n2)c1O,10.5
7,COc1ccc(-c2nc(-c3ccccc3)nc(N3CCN(C)CC3)c2C#N)cc1,9.82
8,CN1CCN(c2nc(-c3ccccc3)nc(-c3ccccc3)c2C#N)CC1,20.2
9,O=C(COC(=O)c1ccco1)Nc1ccccc1,-8.55
10,CC(=O)c1sc(=S)n(-c2ccccc2)c1C,7.39
11,O=C(Cn1cnc2c(cnn2-c2ccc(F)cc2)c1=O)N1CCN(c2ccccc2F)CC1,3.88
12,O=S(=O)(c1ccc(-c2csc(-c3cccnc3)n2)cc1)N1CCOCC1,3.97
13,NC(=O)NC(=O)COC(=O)c1ccccc1OCc1ccc(F)cc1,4.1
14,CN(C)S(=O)(=O)c1cc(NC(=O)CN2CCCc3ccccc32)ccc1Cl,-10.6
15,O=C(CN1CCN(S(=O)(=O)c2ccc(Cl)cc2)CC1)Nc1ccc(F)cc1F,6.43
16,O=C(Cc1nnc(NC(=O)Nc2ccc(Cl)cc2)s1)NCc1ccccc1,-0.51
17,O=C(CCN1C(=O)C2C3C=CC(C3)C2C1=O)Nc1ccc2c(c1)OCO2 (stereo unspecified),-1.34
18,CC(=O)OCC(=O)Nc1ccc(Br)c(C)c1,21.6
19,CCOC(=O)C(=O)Nc1ccc(OCc2ccccc2)cc1,12.6
20,CCOCC(=O)Nc1ccc(C)c(Cl)c1,76.9
21,O=C(CSc1ncn[nH]1)Nc1ccc(OCc2ccccc2)cc1,47.3
22,CCOc1ccc(NC(=O)Cc2ccccc2)cc1,5.27
23,Cc1nc(SCC(=O)Nc2ccccn2)n[nH]1,-3.41
24,Cc1cccc(NC(=O)CCN2C(=O)C3C4C=CC(C4)C3C2=O)c1 (stereo unspecified),3.17
